Laboratory results taken from the supplement of paper PMC10849652.
Targets with a hit are over-represented here; the source holds about 8,800 in all. About 0.5% of all pairs of compound and target were hits. A number with no mark means an inactive call.

Sequence of UniProt P33121 (P33121 whole entry, looked up): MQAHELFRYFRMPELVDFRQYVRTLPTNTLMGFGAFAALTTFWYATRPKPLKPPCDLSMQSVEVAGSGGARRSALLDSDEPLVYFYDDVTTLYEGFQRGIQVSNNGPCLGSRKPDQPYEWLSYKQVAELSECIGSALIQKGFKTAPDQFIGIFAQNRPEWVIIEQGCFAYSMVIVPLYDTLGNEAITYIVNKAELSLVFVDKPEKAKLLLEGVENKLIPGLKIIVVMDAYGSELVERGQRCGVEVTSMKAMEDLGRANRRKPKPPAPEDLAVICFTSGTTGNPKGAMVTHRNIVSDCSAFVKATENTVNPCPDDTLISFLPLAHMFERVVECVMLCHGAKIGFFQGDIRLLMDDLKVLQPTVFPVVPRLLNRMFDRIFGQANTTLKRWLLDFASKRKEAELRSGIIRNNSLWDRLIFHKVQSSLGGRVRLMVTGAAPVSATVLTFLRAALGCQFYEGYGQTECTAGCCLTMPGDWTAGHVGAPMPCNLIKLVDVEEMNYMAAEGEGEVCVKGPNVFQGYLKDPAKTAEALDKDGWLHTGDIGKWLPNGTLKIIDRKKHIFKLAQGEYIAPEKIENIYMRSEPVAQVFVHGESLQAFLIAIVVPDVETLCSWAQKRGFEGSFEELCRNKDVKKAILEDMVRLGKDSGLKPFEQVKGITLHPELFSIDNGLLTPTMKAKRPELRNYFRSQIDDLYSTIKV
Sequence of UniProt O43182 (O43182 whole entry, looked up): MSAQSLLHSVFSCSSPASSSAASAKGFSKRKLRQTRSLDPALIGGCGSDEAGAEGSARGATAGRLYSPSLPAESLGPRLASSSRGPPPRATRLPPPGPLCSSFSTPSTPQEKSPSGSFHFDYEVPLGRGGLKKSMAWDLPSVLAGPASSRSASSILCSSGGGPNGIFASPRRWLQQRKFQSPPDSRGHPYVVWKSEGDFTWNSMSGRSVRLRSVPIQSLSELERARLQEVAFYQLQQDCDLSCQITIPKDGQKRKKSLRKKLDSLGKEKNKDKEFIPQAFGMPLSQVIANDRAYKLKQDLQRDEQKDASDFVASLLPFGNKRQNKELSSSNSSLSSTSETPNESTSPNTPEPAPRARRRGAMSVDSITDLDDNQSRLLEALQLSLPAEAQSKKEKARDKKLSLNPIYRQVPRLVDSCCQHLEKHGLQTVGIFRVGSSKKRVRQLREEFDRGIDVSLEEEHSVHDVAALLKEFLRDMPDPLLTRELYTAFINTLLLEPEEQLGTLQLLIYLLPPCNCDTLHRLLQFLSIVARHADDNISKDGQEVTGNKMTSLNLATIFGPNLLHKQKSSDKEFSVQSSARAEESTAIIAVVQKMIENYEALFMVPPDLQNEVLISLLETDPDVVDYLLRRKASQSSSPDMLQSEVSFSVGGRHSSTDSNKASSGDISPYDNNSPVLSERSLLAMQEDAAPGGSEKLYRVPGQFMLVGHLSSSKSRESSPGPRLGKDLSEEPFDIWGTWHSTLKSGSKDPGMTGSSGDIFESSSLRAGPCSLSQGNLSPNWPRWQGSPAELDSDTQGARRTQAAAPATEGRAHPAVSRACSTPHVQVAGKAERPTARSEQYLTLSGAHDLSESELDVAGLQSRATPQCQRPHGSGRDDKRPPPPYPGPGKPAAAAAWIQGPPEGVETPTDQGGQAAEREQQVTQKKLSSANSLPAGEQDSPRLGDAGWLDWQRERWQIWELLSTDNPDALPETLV
Sequence of UniProt P07311 (P07311 whole entry, looked up): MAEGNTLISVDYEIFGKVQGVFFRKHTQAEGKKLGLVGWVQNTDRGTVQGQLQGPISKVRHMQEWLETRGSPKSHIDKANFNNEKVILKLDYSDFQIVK
Sequence of UniProt P51825 (P51825 whole entry, looked up): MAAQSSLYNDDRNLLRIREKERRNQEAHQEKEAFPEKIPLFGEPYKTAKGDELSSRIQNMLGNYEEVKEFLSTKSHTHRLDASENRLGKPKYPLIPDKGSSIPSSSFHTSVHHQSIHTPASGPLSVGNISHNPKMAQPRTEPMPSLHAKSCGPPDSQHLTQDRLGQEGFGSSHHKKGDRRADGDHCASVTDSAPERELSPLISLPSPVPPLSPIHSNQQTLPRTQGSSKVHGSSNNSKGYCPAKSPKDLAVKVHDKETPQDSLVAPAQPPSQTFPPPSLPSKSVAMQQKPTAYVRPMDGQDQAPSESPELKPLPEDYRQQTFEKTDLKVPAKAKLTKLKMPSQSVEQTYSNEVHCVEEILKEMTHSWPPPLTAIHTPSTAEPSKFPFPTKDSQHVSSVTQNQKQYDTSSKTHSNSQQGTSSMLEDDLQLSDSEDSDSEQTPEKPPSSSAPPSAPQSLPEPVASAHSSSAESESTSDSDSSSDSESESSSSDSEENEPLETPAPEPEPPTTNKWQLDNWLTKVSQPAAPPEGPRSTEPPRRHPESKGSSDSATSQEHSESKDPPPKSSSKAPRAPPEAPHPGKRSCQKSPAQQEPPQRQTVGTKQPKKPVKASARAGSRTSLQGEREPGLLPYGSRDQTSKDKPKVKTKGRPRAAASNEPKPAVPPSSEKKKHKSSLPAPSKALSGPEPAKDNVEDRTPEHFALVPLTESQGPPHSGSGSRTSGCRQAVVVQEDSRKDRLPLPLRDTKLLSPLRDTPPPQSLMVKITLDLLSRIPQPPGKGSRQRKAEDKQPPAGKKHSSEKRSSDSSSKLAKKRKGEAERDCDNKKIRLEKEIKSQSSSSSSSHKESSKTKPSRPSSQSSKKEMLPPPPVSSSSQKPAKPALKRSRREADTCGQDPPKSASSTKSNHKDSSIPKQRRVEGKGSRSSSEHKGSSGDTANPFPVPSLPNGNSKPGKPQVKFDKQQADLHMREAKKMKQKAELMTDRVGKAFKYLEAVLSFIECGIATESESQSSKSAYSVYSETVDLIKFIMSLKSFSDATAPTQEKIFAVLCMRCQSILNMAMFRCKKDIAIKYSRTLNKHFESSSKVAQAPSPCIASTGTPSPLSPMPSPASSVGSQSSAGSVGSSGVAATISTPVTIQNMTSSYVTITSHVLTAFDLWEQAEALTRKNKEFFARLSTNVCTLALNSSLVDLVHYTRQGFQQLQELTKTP
Sequence of UniProt P08758 (P08758 whole entry, looked up): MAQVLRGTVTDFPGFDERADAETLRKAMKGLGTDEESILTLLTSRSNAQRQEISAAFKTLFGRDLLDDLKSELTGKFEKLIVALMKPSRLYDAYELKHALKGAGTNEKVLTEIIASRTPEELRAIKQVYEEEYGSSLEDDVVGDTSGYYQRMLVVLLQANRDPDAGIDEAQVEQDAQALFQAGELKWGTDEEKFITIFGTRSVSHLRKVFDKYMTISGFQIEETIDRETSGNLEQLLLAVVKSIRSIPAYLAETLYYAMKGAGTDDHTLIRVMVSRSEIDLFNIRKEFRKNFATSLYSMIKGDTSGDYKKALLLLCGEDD
Sequence of UniProt P05091 (P05091 whole entry, looked up): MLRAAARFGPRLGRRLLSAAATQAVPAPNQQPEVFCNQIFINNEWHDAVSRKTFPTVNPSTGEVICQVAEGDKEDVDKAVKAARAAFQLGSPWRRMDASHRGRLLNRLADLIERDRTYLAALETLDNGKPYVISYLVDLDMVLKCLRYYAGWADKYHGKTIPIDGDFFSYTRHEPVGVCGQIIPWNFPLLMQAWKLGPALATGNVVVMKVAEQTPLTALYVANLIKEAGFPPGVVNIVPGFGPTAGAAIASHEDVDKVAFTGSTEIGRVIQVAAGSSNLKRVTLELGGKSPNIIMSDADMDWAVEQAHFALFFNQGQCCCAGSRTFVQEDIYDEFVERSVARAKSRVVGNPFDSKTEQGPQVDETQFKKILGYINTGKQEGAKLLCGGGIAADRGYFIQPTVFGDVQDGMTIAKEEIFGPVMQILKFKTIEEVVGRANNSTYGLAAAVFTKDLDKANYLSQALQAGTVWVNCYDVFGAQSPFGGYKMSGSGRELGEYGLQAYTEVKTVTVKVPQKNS
Sequence of UniProt Q9Y303 (Q9Y303 whole entry, looked up): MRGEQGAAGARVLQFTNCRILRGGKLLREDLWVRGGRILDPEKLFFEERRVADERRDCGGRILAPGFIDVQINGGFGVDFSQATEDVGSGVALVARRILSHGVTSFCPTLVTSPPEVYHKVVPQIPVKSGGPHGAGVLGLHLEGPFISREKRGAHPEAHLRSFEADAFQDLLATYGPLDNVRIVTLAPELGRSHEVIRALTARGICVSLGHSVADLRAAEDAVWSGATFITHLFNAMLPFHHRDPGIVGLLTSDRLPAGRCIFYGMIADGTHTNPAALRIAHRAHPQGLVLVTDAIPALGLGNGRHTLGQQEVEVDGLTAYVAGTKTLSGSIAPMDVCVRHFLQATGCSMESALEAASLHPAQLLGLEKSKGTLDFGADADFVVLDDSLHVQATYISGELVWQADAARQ
Sequence of UniProt Q6NXE6 (Q6NXE6 whole entry, looked up): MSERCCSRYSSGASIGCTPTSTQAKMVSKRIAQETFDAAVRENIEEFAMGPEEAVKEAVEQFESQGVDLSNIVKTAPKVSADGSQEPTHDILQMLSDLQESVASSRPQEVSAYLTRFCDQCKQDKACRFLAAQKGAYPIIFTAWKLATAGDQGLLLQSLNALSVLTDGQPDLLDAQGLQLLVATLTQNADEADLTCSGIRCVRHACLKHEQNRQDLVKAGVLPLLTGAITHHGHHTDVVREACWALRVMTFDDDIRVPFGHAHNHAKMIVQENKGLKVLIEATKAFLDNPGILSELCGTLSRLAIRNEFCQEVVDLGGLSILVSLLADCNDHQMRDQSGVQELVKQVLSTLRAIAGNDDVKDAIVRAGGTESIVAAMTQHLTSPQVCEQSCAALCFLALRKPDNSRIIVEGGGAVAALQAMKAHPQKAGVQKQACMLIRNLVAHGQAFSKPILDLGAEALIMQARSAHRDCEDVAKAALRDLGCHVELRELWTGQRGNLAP
Sequence of UniProt Q9NXU5 (Q9NXU5 whole entry, looked up): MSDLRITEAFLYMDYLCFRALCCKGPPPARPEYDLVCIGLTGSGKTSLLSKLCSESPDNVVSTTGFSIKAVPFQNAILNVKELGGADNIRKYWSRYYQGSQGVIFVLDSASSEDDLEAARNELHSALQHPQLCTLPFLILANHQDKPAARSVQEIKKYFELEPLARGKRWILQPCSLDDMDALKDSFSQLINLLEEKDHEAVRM

Each target was assayed with NC(=O)Nc1cc(-c2cccc(F)c2)sc1C(=O)N[C@H]1CCCNC1 (assay: log2 fold change, soluble protein after heating vs DMSO (PISA); higher = thermal stabilisation; K562 lysate, 10 uM; active = over 0.2 and 3.5 SD of the protein, either way, in both replicates (recomputed)).
Summary of the method: (§1)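 The values are log-two fold changes in thermal stability compared with solvent controls and come from duplicates. They were obtained by TMTpro 16plex LC-MS/MS, with channel sums equalised, on the supernatant after 21,000xg for 90 min. That supernatant came from crude K562 extract at 1 mg/mL protein treated with 10 μM compound for 30 min, heated for 3 min across 48°C-58°C, pooled and brought to 0.5% NP-40 at 4°C.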
ACYP1 (UniProt P07311) gave a log2 fold change of -0.029.
Work on AKAP11 (UniProt Q9UKA4) yielded a log2 fold change of 0.008.
ALDH2 (UniProt P05091) was tested, and the log2 fold change was 0.001.
For ARHGAP6 (UniProt O43182), the log2 fold change was 0.034.
ACSL1 (UniProt P33121) was tested, and the log2 fold change was 0.034.
Target ARMC6 (UniProt Q6NXE6) has a log2 fold change of 0.094.
Work on AFF1 isoform 2 (UniProt P51825) yielded a log2 fold change of -0.005.
ANKRD30A (UniProt Q9BXX3) was tested, and the log2 fold change was 0.047.
AMDHD2 isoform 3 (UniProt Q9Y303) was tested, and the log2 fold change was -0.011.
With ANXA5 (UniProt P08758) the log2 fold change was 0.018.
Target ACTG1 (UniProt I3L4N8) has a log2 fold change of -0.053.
ARL15 (UniProt Q9NXU5) showed a log2 fold change of -0.034.

These targets were tested with NC(=O)c1cnc(N[C@@H]2CCCC[C@@H]2N)nc1Nc1cccc(-n2nccn2)c1 in the same assay as above.
Summary of the method: as §1
ARHGAP25 isoform 4 (UniProt P42331) showed a log2 fold change of 0.028.
ARAF (UniProt P10398) was tested, and the log2 fold change was 0.018.
Work on ANP32A (UniProt P39687) yielded a log2 fold change of 0.012.
In the case of ALDH5A1 isoform 2 (UniProt P51649), the log2 fold change is reported as 0.004.
Target ANP32E (UniProt Q9BTT0) has a log2 fold change of -0.065.
Target AKAP8L (UniProt Q9ULX6) has a log2 fold change of 0.002.
Work on ABHD13 (UniProt Q7L211) yielded a log2 fold change of 0.037.
ANXA11 (UniProt P50995) gave a log2 fold change of 0.009.
ADD1 isoform 3 (UniProt P35611) was tested, and the log2 fold change was -0.015.
Work on AK2 (UniProt P54819) yielded a log2 fold change of 0.013.
Work on AKAP8 (UniProt O43823) yielded a log2 fold change of 0.022.
For ARFGAP1 (UniProt Q8N6T3), the log2 fold change was -0.032.
With ANAPC7 (UniProt Q9UJX3) the log2 fold change was 0.
Target ALDH6A1 (UniProt Q02252) has a log2 fold change of -0.038.
Target ANKRD27 (UniProt Q96NW4) has a log2 fold change of 0.025.
With ALG13 (UniProt Q9NP73) the log2 fold change was 0.028.
ASB6 (UniProt Q9NWX5) gave a log2 fold change of 0.016.
ACAT1 (UniProt P24752) gave a log2 fold change of -0.005.
ANKRD54 (UniProt Q6NXT1) gave a log2 fold change of 0.
AKT2 (UniProt P31751) gave a log2 fold change of -0.015.
With AP5B1 (UniProt Q2VPB7) the log2 fold change was -0.023.
For ANXA1 (UniProt P04083), the log2 fold change was 0.003.
ARHGAP21 (UniProt Q5T5U3) was tested, and the log2 fold change was 0.002.
For ACYP1 (UniProt P07311), the log2 fold change was -0.013.
For AKAP11 (UniProt Q9UKA4), the log2 fold change was 0.014.
With ALDH2 (UniProt P05091) the log2 fold change was 0.016.
For ARHGAP6 (UniProt O43182), the log2 fold change was -0.025.
ACSL1 (UniProt P33121) showed a log2 fold change of -0.025.
Target ARMC6 (UniProt Q6NXE6) has a log2 fold change of 0.017.
AFF1 isoform 2 (UniProt P51825) gave a log2 fold change of 0.194.
For ANKRD30A (UniProt Q9BXX3), the log2 fold change was 0.807.
Work on AMDHD2 isoform 3 (UniProt Q9Y303) yielded a log2 fold change of -0.022.
Target ANXA5 (UniProt P08758) has a log2 fold change of 0.01.
With ACTG1 (UniProt I3L4N8) the log2 fold change was -0.033.
With ARL15 (UniProt Q9NXU5) the log2 fold change was 0.021.

The targets below were run with NC1(c2ccc(-c3nc4ccn5c(=O)[nH]nc5c4cc3-c3ccccc3)cc2)CCC1 in the same assay as above.
Summary of the method: as §1
ARHGAP25 isoform 4 (UniProt P42331) showed a log2 fold change of -0.009.
For ARAF (UniProt P10398), the log2 fold change was -0.012.
With ANP32A (UniProt P39687) the log2 fold change was -0.359 (active).
For ALDH5A1 isoform 2 (UniProt P51649), the log2 fold change was -0.023.
ANP32E (UniProt Q9BTT0) gave a log2 fold change of 0.023.
For AKAP8L (UniProt Q9ULX6), the log2 fold change was 0.028.
With ANXA11 (UniProt P50995) the log2 fold change was 0.028.
ADD1 isoform 3 (UniProt P35611) was tested, and the log2 fold change was 0.011.
With AK2 (UniProt P54819) the log2 fold change was 0.004.
AKAP8 (UniProt O43823) gave a log2 fold change of 0.059.
ARFGAP1 (UniProt Q8N6T3) was tested, and the log2 fold change was -0.111.
ANAPC7 (UniProt Q9UJX3) gave a log2 fold change of -0.018.
ALDH6A1 (UniProt Q02252) was tested, and the log2 fold change was -0.013.
Target ANKRD27 (UniProt Q96NW4) has a log2 fold change of -0.033.
ALG13 (UniProt Q9NP73) gave a log2 fold change of -0.009.
In the case of ASB6 (UniProt Q9NWX5), the log2 fold change is reported as 0.08.
For ACAT1 (UniProt P24752), the log2 fold change was 0.021.
With ANKRD54 (UniProt Q6NXT1) the log2 fold change was 0.04.
For AKT2 (UniProt P31751), the log2 fold change was 0.559 (active).
Target AP5B1 (UniProt Q2VPB7) has a log2 fold change of -0.036.
With ANXA1 (UniProt P04083) the log2 fold change was 0.009.
Target ARHGAP21 (UniProt Q5T5U3) has a log2 fold change of -0.021.
In the case of ACYP1 (UniProt P07311), the log2 fold change is reported as 0.039.
Work on AKAP11 (UniProt Q9UKA4) yielded a log2 fold change of -0.05.
In the case of ALDH2 (UniProt P05091), the log2 fold change is reported as -0.003.
ARHGAP6 (UniProt O43182) gave a log2 fold change of -0.039.
For ACSL1 (UniProt P33121), the log2 fold change was -0.04.
Work on ARMC6 (UniProt Q6NXE6) yielded a log2 fold change of -0.031.
Work on AFF1 isoform 2 (UniProt P51825) yielded a log2 fold change of 0.008.
AMDHD2 isoform 3 (UniProt Q9Y303) was tested, and the log2 fold change was 0.002.
For ANXA5 (UniProt P08758), the log2 fold change was 0.012.
Target ACTG1 (UniProt I3L4N8) has a log2 fold change of -0.114.
Work on ARL15 (UniProt Q9NXU5) yielded a log2 fold change of 0.022.
